# GSTO1 inh = inhibitors of recombinant GSTO1, primary screen, counter-screen for RBBP9 inhibitor project, biochemical, fluorescence polarization; 1.1% of 300,000 active; inhibition, % at 5.96 µM; activity-based probe fluorescence polarization; AID 1974, 2009; Glutathione S-transferase omega-1 (Homo sapiens), P78417;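 active = inhibition above the campaign mean inhibition plus 3 SD, cut at about 35% in these data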;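 also: 0% = GSTO1-1 with DMSO and 100% = wells lacking GSTO1-1 enzyme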
# LYPLA1 counter = LYPLA1 inhibitors, primary screen, counter-screen for PME1 inhibitor project, biochemical, fluorescence polarization, FP-Rh probe ABPP | Acyl-protein thioesterase 1 (Homo sapiens), O75608 | recombinant LYPLA1 | inhibition, % at 5.9 µM | 0.16% of 320,000 active;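 active = inhibition above the mean of all tested compounds plus 3 SD, set per campaign, cut at about 14% in these data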;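 also: inhibitors block serine hydrolase probe labeling of LYPLA1 so polarization falls; 0% = enzyme with DMSO and 100% = wells lacking LYPLA1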
# PAD4 inh = human PAD4 inhibitors, primary screen, biochemical, fluorescence polarization, 1536-well format; Protein-arginine deiminase type-4 (Homo sapiens), Q9UM07; recombinant PAD4, RCA probe fluorescence polarization; inhibition, % at 6.36 µM; 0.41% of 330,000 active; AID 485272, 2010;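 active = percent inhibition above a cutoff equal to the mean of all tested compounds plus 3 SD, cut at about 15% in these data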;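 also: 0% = PAD4 with RCA probe and DMSO and 100% = probe without PAD4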
# Target sequence (Q9UM07 whole entry, looked up): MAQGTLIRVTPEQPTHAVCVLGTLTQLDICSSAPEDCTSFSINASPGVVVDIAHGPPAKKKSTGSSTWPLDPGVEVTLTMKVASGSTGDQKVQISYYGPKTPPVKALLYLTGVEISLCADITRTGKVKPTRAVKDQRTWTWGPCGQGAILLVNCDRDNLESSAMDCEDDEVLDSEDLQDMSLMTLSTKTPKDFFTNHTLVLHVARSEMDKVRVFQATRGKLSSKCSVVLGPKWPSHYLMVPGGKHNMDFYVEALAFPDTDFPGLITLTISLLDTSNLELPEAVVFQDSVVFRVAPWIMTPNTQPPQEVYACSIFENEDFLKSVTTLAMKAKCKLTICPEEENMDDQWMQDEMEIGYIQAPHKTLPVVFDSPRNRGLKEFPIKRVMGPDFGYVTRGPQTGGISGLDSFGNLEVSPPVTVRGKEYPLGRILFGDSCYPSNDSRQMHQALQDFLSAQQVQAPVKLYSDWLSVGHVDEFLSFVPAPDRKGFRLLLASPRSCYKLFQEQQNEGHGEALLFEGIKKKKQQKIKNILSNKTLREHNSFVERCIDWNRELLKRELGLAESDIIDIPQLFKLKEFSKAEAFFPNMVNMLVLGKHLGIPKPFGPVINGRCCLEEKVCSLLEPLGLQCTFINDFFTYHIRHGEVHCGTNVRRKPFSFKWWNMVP
# LYPLA2 counter = LYPLA2 inhibitors, primary screen, counter-screen for PME1 inhibitor project, biochemical, fluorescence polarization, FP-Rh probe ABPP | Acyl-protein thioesterase 2 (Homo sapiens), O95372 | recombinant LYPLA2 | inhibition, % at 5.9 µM | 0.38% of 320,000 active | AID 2177, 2009;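 active = inhibition above the screen-wide mean plus 3 SD, limit set per campaign, cut at about 26% in these data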;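 also: 0% = LYPLA2 with DMSO and 100% = wells lacking LYPLA2 enzyme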
# Fam108B inh = mouse Fam108B serine hydrolase inhibitors, primary screen, counter-screen for RBBP9 inhibitor project, biochemical, fluorescence polarization | recombinant Fam108B, FP-Rh probe fluorescence polarization | 0.33% of 300,000 active | AID 1947, 2009 | inhibition, % at 9.51 µM;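 active = inhibition above the screen mean inhibition plus 3 SD, computed separately per campaign, cut at about 18% in these data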;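 also: inhibitors lower polarization as less probe binds the enzyme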
# PME-1 inh = PME-1 inhibitors via competitive probe labeling, primary screen, biochemical, fluorescence polarization, FP-Rh probe, HTS; AID 2130, 2009; Protein phosphatase methylesterase 1 (Homo sapiens), Q9Y570; 0.53% of 320,000 active; recombinant PME-1; inhibition, % at 5.9 µM;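 active = inhibition above the campaign mean of all compounds plus 3 SD, cut at about 26% in these data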;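 also: competitive labeling of PME-1 active site by serine hydrolase directed probe; 0% = PME-1 with DMSO and 100% = wells lacking PME-1 enzyme; inhibitors block probe labeling so polarization falls and inhibition rises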
# PAD4 FP conf = human PAD4 inhibitors, confirmation, biochemical, fluorescence polarization | shares compounds with PAD4 inh | inhibition, % at 6.36 µM | 28% of 1,200 active | recombinant PAD4, RCA probe fluorescence polarization;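 active = mean inhibition across replicates above the hit cutoff set by the earlier primary screen, cut at about 15% in these data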;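 also: inhibitors block active-site labeling by the probe so polarization falls; 0% = PAD4 with probe and DMSO and 100% = probe without PAD4 enzyme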
# An asterisk follows results filed as active; nt = no result given. Most compounds without a hit are left out; they make up all but 1.8% or so of the library.
SMILES,GSTO1 inh,LYPLA1 counter,PAD4 inh,LYPLA2 counter,Fam108B inh,PME-1 inh,PAD4 FP conf
O=C(CSc1nnc(CNc2ccccc2)o1)N1CCc2ccccc21,13.7,-3.0,1.4,-0.1,3.6,-0.6,nt
Cc1noc(C)c1S(=O)(=O)N(C)C[C@H]1Oc2c(NS(=O)(=O)c3cn(C)cn3)cccc2C(=O)N([C@H](C)CO)C[C@@H]1C,nt,nt,37.1*,nt,nt,nt,5.6
Cc1ccc(-n2nnnc2SCn2nnc3ccccc3c2=O)c(C)c1,1.6,1.0,-3.1,6.2,-3.6,4.5,nt
O=C1NCCOC(=O)[C@@H](Cc2ccc(F)cc2)C/C=C\C[C@@H]1CC(=O)N(CCO)Cc1ccccc1,nt,nt,19.5*,nt,nt,nt,-2.2
COc1cc(/C=C2\C(=O)N(CCC#N)N=C2C)ccc1OCC(=O)Nc1ccccc1,47.2*,-1.5,50.8*,-3.4,-4.7,0.2,-7.8
CC(C)(C)C(=O)N(Cc1ccc(Cl)cc1)c1cnccn1,6.5,-0.8,-2.9,0.7,-1.2,-1.3,nt
O=C(C1=C(O)C(=O)N(CCCn2ccnc2)C1c1cccc(Br)c1)c1ccco1 (stereo not given),-1.7,2.6,-14.9,-2.5,-1.0,-10.7,nt
CC1=NN(c2ccccc2)C(=O)/C1=C/c1cccs1,55.0*,0.5,34.9*,4.3,-2.5,0.4,1.2
O=S1OC(c2ccccc2)c2cc(Cl)ccc21 (stereo not given),7.1,1.9,40.0*,-1.5,-1.5,-8.5,35.5*
COc1ccc(NC(=S)NC(NC(=O)c2ccccc2Cl)C(Cl)(Cl)Cl)c([N+](=O)[O-])c1 (stereo not given),-12.1,-8.3,-2.7,-4.5,0.0,1.3,nt
Clc1ccc(-c2nnc(C3CC3)o2)cc1,10.8,4.7,2.7,9.5,1.2,2.0,nt
N#Cc1cc2c(nc1SC1CCCCC1O)CCCC2 (stereo not given),3.8,-3.1,-1.7,0.8,7.5,-4.4,nt
O=[N+]([O-])c1ccc2nc(-c3ccccc3)n(OCc3ccc(Cl)cc3)c2c1,-0.4,-7.0,84.1*,-3.7,3.9,2.1,4.0
COc1ccc(C(=O)C2CCCN(C(=O)c3cccnc3SC)C2)c(C)c1 (stereo not given),10.6,-3.4,0.5,4.3,3.5,3.5,nt
CCC(=O)Nc1ccccc1Sc1ncnc2scc(-c3ccccc3)c12,2.9,3.8,21.4*,6.8,-1.1,7.4,9.2
CCOC(=O)c1c(CSC(=N)N)n(C)c2cc(Br)c(OC(C)=O)cc12,-23.5,-2.7,38.2*,0.2,-1.8,1.7,44.0*
O=C(c1ccccc1)N1CCOC12CCN(c1ncc(C(F)(F)F)cc1Cl)CC2,2.7,2.3,-2.1,7.7,-1.3,-1.3,nt
O=C1CC(c2ccc(F)cc2)c2cc3c(cc2N1)CCC3 (stereo not given),3.6,1.0,15.5*,13.9,6.2,0.8,0.3
C/C(=N\Nc1cc(C)nc(-c2ccccc2O)n1)c1ccccc1,-3.7,-12.3,-0.7,-24.3,-4.1,-5.5,nt
Nc1nonc1-n1nnc(C(=O)N/N=C/c2ccccn2)c1CNc1ccccc1,5.3,-5.1,-1.6,3.1,0.7,0.9,nt
CC1CC(C)(C)N2C(=O)C3(Nc4ccccc4S3)c3cccc1c32 (stereo not given),3.8,1.0,22.9*,2.3,2.0,4.7,27.7*
c1ccc2c(c1)Cn1nnnc1-2,2.7,-3.1,33.0*,-3.5,3.8,4.3,-2.5
COc1ccc(Cn2c(=O)[nH]c3cc(C(=O)N4CCN(c5ccccn5)CC4)ccc3c2=O)cc1,1.2,1.1,-2.2,0.3,-0.4,-5.3,nt
O=C1c2cccc3c([N+](=O)[O-])ccc(c23)C(=O)N1c1ccccn1,-1.0,0.7,0.4,0.6,6.9,21.7,nt
COc1ccc(CNc2nc3ccccc3n2C)c(OC)c1,-4.5,-3.2,-3.2,2.3,8.9,10.3,nt
SMILES,GSTO1 inh,LYPLA1 counter,PAD4 inh,LYPLA2 counter,Fam108B inh,PME-1 inh,PAD4 FP conf
O=C(O)CCC(=O)c1ccc(-c2ccccc2)cc1,-0.5,-0.4,172.2*,-2.5,-2.6,-4.3,15.9*
Cc1cc(C)n2nc(SCC(=O)Nc3c(C)n(C)n(-c4ccccc4)c3=O)nc2n1,-3.7,-0.7,-5.1,4.2,3.3,-0.3,nt
O=c1c2ccccc2sn1-c1ccc(F)cc1,nt,1.1,41.6*,9.7,nt,-1.0,28.9*
Cc1sc2ncnc(Sc3ccccc3C(=O)O)c2c1C,-8.6,0.0,6.4,6.3,1.6,2.5,nt
CC(=O)C[C@H](O)CC(=O)[C@H]1OC(=O)CCCCCc2ccccc21,nt,nt,1.1,nt,nt,nt,nt
O=C(NC(c1ccccc1)c1ccccc1)c1ccc(=O)[nH]n1,3.8,0.5,-3.3,1.2,-3.1,1.6,nt
N#C/C(=C\c1cccnc1)C(=O)Nc1ccc(O)cc1F,-3.5,7.2,17.9*,3.3,6.1,8.3,6.5
CC(=O)Nc1ccc(N/C=C2/CCCC2=O)cc1,8.5,0.6,4.2,5.7,1.4,9.4,nt
CCC12CN3CC(CC)(CN(C1)C3c1ccc([N+](=O)[O-])o1)C2=O (stereo not given),-2.2,-2.3,-5.3,2.4,1.5,-3.7,nt
CC(=O)C[C@H](O)CC(=O)[C@H]1OC(=O)CC/C=C\Cc2ccccc21,nt,3.7,21.6*,2.2,nt,0.9,0.2
Cc1n[nH]c(=S)n(/N=C/c2cccs2)c1=O,23.0,-1.6,18.2*,-6.5,1.6,-0.9,4.7
CCCCn1c(N)c(N(CC(C)C)C(=O)c2oc3ccc(OCC)cc3c2C)c(=O)[nH]c1=O,0.8,1.2,0.7,9.4,-2.0,-8.2,nt
Cc1[nH]c(=S)c(C#N)c(-c2ccco2)c1C(=O)N(C)C,6.3,-0.7,18.6*,1.3,2.5,3.4,11.7
CCOc1ccc(N2C(=O)CC(Sc3ccccc3C(=O)O)C2=O)c([N+](=O)[O-])c1 (stereo not given),14.4,-1.8,26.2*,-3.1,4.7,6.8,12.6
COc1ccc(S(=O)(=O)N(C(=O)C(C)C)c2ccc3oc(=O)sc3c2)cc1,15.2,4.2,14.0,1.2,4.9,1.8,nt
CCCOC(=O)c1cccc(Nc2nc(-c3cccnc3)nc3ccccc23)c1,-9.8,-15.3,0.7,-20.5,-17.3,-17.3,nt
COc1cc(CNCc2ccncc2)cc(Br)c1OCc1ccccc1F,6.3,-2.5,-4.3,0.3,9.3,-10.2,nt
COc1ccc(OCCCC(=O)N2CCN(S(=O)(=O)c3cccc(F)c3)CC2)cc1,3.3,0.7,32.9*,1.8,1.6,-3.6,-8.5
COCCn1cnc2c1c(=O)n(CC(=O)OCC#N)c(=O)n2Cc1ccccc1,-0.7,-2.0,-5.8,2.1,0.3,-0.6,nt
Cc1c([N+](=O)[O-])cnc(Sc2ccccc2)c1[N+](=O)[O-],13.0,-4.7,26.1*,-0.3,6.7,-5.0,14.2

# High-throughput results deposited in PubChem by The Scripps Research Institute Molecular Screening Center.
